Test results from PubChem BioAssay AID1159580 (chemical genetic matrix, 2015).
Out of some 5,500 compounds screened, about 2,000 (36%) were called active. Inconclusive results (about 18%) are left out. Cut-off read from the data, not from the text of the source: active = normalized growth mostly below about 0.91 (no sharp cut-off); inconclusive = no clear call, values can overlap the other calls; inactive = mostly above about 0.92. Some of the results follow.

Assay: chemical genetic growth profiling, strain panel (AID 1159580);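 note: tested at 20 µM; growth read once vehicle control cultures reached saturation at 30 °C; 1 = growth at the plate median or of vehicle wells; lower values mean less growth of the strain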
Conditions: growth OD
[1] = S. cerevisiae deletion strains, locus YAL013W, strain DEP1, stronger effect = lower value
[2] = S. cerevisiae deletion strains, locus YNL128W, strain TEP1, stronger effect = lower value
[3] = S. cerevisiae deletion strains, locus YPL241C, strain CIN2, stronger effect = lower value
[4] = S. cerevisiae deletion strains, locus YBR021W, strain FUR4, stronger effect = lower value
[5] = S. cerevisiae deletion strains, locus YBR229C, strain ROT2, stronger effect = lower value
[6] = S. cerevisiae deletion strains, locus YCL029C, strain bik1, stronger effect = lower value
[7] = S. cerevisiae deletion strains, locus YDL035C, strain GPR1, stronger effect = lower value
[8] = S. cerevisiae deletion strains, locus YDL074C, strain BRE1, stronger effect = lower value
[9] = S. cerevisiae deletion strains, locus YDL101C, strain DUN1, stronger effect = lower value
[10] = S. cerevisiae deletion strains, locus YDL134C, strain PPH21, stronger effect = lower value
[11] = S. cerevisiae deletion strains, locus YDL185W, strain tfp1, stronger effect = lower value
[12] = S. cerevisiae deletion strains, locus YDL192W, strain arf1, stronger effect = lower value
[13] = S. cerevisiae deletion strains, locus YDR101C, strain arx1, stronger effect = lower value
[14] = S. cerevisiae deletion strains, locus YDR150W, strain NUM1, stronger effect = lower value
[15] = S. cerevisiae deletion strains, locus YDR162C, strain NBP2, stronger effect = lower value
[16] = S. cerevisiae deletion strains, locus YDR318W, strain mcm21, stronger effect = lower value
[17] = S. cerevisiae deletion strains, locus YDR388W, stronger effect = lower value
[18] = S. cerevisiae deletion strains, locus YDR502C, strain sam2, stronger effect = lower value
[19] = S. cerevisiae deletion strains, locus YEL061C, strain CIN8, stronger effect = lower value
[20] = S. cerevisiae deletion strains, locus YER110C, stronger effect = lower value
[21] = S. cerevisiae deletion strains, locus YER155C, strain BEM2, stronger effect = lower value
[22] = S. cerevisiae deletion strains, locus YER167W, strain BCK2, stronger effect = lower value
[23] = S. cerevisiae deletion strains, locus YGL078C, strain dbp3, stronger effect = lower value
[24] = S. cerevisiae deletion strains, locus YGL086W, strain mad1, stronger effect = lower value
[25] = S. cerevisiae deletion strains, locus YGL248W, strain PDE1, stronger effect = lower value
[26] = S. cerevisiae deletion strains, locus YGR078C, strain PAC10, stronger effect = lower value
[27] = S. cerevisiae deletion strains, locus YGR135W, strain pre9, stronger effect = lower value
[28] = S. cerevisiae deletion strains, locus YGR229C, strain SMI1, stronger effect = lower value
[29] = S. cerevisiae deletion strains, locus YGR252W, strain gcn5, stronger effect = lower value
[30] = S. cerevisiae deletion strains, locus YHR030C, strain SLT2, stronger effect = lower value
[31] = S. cerevisiae deletion strains, locus YHR079C, strain IRE1 (second series), stronger effect = lower value
[32] = S. cerevisiae deletion strains, locus YHR094C, strain hxt1, stronger effect = lower value
[33] = S. cerevisiae deletion strains, locus YHR129C, strain ARP1, stronger effect = lower value
[34] = S. cerevisiae deletion strains, locus YHR200W, strain rpn10, stronger effect = lower value
[35] = S. cerevisiae deletion strains, locus YIL066C, strain RNR3, stronger effect = lower value
[36] = S. cerevisiae deletion strains, locus YIL073C, strain SPO22, stronger effect = lower value
[37] = S. cerevisiae deletion strains, locus YIL125W, strain kgd1, stronger effect = lower value
[38] = S. cerevisiae deletion strains, locus YIR030C, strain dcg1, stronger effect = lower value
[39] = S. cerevisiae deletion strains, locus YJL095W, strain BCK1, stronger effect = lower value
[40] = S. cerevisiae deletion strains, locus YJL134W, strain LCB3, stronger effect = lower value
[41] = S. cerevisiae deletion strains, locus YJL168C, strain set2, stronger effect = lower value
[42] = S. cerevisiae deletion strains, locus YJL187C, strain SWE1 (second series), stronger effect = lower value
[43] = S. cerevisiae deletion strains, locus YJR043C, strain POL32, stronger effect = lower value
[44] = S. cerevisiae deletion strains, locus YJR075W, strain HOC1, stronger effect = lower value
[45] = S. cerevisiae deletion strains, locus YKL009W, strain mrt4, stronger effect = lower value
[46] = S. cerevisiae deletion strains, locus YKL068W, stronger effect = lower value
[47] = S. cerevisiae deletion strains, locus YKL085W, strain MDH1 (second series), stronger effect = lower value
[48] = S. cerevisiae deletion strains, locus YKL085W, strain MDH1, stronger effect = lower value
[49] = S. cerevisiae deletion strains, locus YKL190W, strain CNB1, stronger effect = lower value
[50] = S. cerevisiae deletion strains, locus YKR001C, strain vps1, stronger effect = lower value
[51] = S. cerevisiae deletion strains, locus YLR039C, strain RIC1, stronger effect = lower value
[52] = S. cerevisiae deletion strains, locus YLR058C, strain SHM2, stronger effect = lower value
[53] = S. cerevisiae deletion strains, locus YLR102C, strain apc9, stronger effect = lower value
[54] = S. cerevisiae deletion strains, locus YLR262C, strain YPT6, stronger effect = lower value
[55] = S. cerevisiae deletion strains, locus YLR268W, strain sec22, stronger effect = lower value
[56] = S. cerevisiae deletion strains, locus YLR330W, strain CHS5, stronger effect = lower value
[57] = S. cerevisiae deletion strains, locus YLR342W, strain FKS1 (second series), stronger effect = lower value
[58] = S. cerevisiae deletion strains, locus YLR371W, strain rom2, stronger effect = lower value
[59] = S. cerevisiae deletion strains, locus YLR418C, strain cdc73, stronger effect = lower value
[60] = S. cerevisiae deletion strains, locus YML016C, strain PPZ1, stronger effect = lower value
[61] = S. cerevisiae deletion strains, locus YML032C, strain rad52, stronger effect = lower value
[62] = S. cerevisiae deletion strains, locus YML124C, strain tub3, stronger effect = lower value
[63] = S. cerevisiae deletion strains, locus YMR078C, strain ctf18, stronger effect = lower value
[64] = S. cerevisiae deletion strains, locus YMR223W, strain ubp8, stronger effect = lower value
[65] = S. cerevisiae deletion strains, locus YMR263W, strain SAP30, stronger effect = lower value
[66] = S. cerevisiae deletion strains, locus YMR307W, strain GAS1, stronger effect = lower value
[67] = S. cerevisiae deletion strains, locus YNL067W, strain RPL9B, stronger effect = lower value
[68] = S. cerevisiae deletion strains, locus YNL153C, strain GIM3, stronger effect = lower value
[69] = S. cerevisiae deletion strains, locus YNL233W, strain BNI4, stronger effect = lower value
[70] = S. cerevisiae deletion strains, locus YNL250W, strain rad50, stronger effect = lower value
[71] = S. cerevisiae deletion strains, locus YNL271C, strain bni1, stronger effect = lower value
[72] = S. cerevisiae deletion strains, locus YNL298W, strain CLA4, stronger effect = lower value
[73] = S. cerevisiae deletion strains, locus YNL307C, strain MCK1, stronger effect = lower value
[74] = S. cerevisiae deletion strains, locus YNL322C, strain KRE1, stronger effect = lower value
[75] = S. cerevisiae deletion strains, locus YNR052C, strain pop2, stronger effect = lower value
[76] = S. cerevisiae deletion strains, locus YOL006C, strain TOP1, stronger effect = lower value
[77] = S. cerevisiae deletion strains, locus YOL012C, strain htz1
[78] = S. cerevisiae deletion strains, locus YOL147C, strain pex11, stronger effect = lower value
[79] = S. cerevisiae deletion strains, locus YOR061W, strain CKA2, stronger effect = lower value
[80] = S. cerevisiae deletion strains, locus YOR069W, strain VPS5, stronger effect = lower value
[81] = S. cerevisiae deletion strains, locus YOR136W, strain idh2, stronger effect = lower value
[82] = S. cerevisiae deletion strains, locus YOR144C, strain elg1, stronger effect = lower value
[83] = S. cerevisiae deletion strains, locus YOR184W, strain ser1, stronger effect = lower value
[84] = S. cerevisiae deletion strains, locus YOR316C, strain cot1, stronger effect = lower value
[85] = S. cerevisiae deletion strains, locus YPL055C, strain LGE1, stronger effect = lower value
[86] = S. cerevisiae deletion strains, locus YPR119W, strain clb2, stronger effect = lower value
[87] = S. cerevisiae deletion strains, locus YPR141C, strain kar3, stronger effect = lower value
[88] = S. cerevisiae deletion strains, locus YPR163C, strain tif3, stronger effect = lower value
[89] = S. cerevisiae deletion strains, locus YPR167C, strain met16, stronger effect = lower value
[90] = S. cerevisiae deletion strains, strain wtn01, stronger effect = lower value
[91] = S. cerevisiae strains, strain wild type, stronger effect = lower value

Measured: normalized growth

Nc1ncn(C2OC(CO)C(O)C2O)c(=O)n1 (configuration not stated)
inactive: [1] 1.02 | S. cerevisiae deletion strains, locus YAL040C, strain CLN3, stronger effect = lower value 0.999 | S. cerevisiae deletion strains, locus YCL061C, strain MRC1 (second series), stronger effect = lower value 0.999 | S. cerevisiae deletion strains, locus YER002W, strain NOP16, stronger effect = lower value 0.997 | [2] 0.994 | S. cerevisiae deletion strains, locus YNL175C, strain NOP13, stronger effect = lower value 0.992 | S. cerevisiae deletion strains, locus YNL197C, strain WHI3, stronger effect = lower value 1.01 | S. cerevisiae deletion strains, locus YNL224C, strain SQS1, stronger effect = lower value 0.988 | S. cerevisiae deletion strains, locus YOR083W, strain WHI5 (second series), stronger effect = lower value 1 | [3] 1

NCCCCCCNS(=O)(=O)c1cccc2c(Cl)cccc12
inactive: [1] 1 | [4] 1 | [5] 0.982 | [6] 0.983 | [7] 0.989 | [8] 1.02 | [9] 0.991 | [10] 0.985 | [11] 0.986 | [12] 0.996 | [13] 0.997 | [14] 0.987 | [15] 1.01 | [16] 0.973 | [17] 0.99 | [18] 0.984 | [19] 0.995 | [20] 0.99 | [21] 1.01 | [22] 0.979 | [23] 0.998 | [24] 0.958 | [25] 0.968 | [26] 1 | [27] 0.988 | [28] 1.01 | [29] 0.908 | [30] 0.989 | [31] 0.978 | [32] 1 | [33] 1 | [34] 0.979 | [35] 0.996 | [36] 0.957 | [37] 0.997 | [38] 0.992 | [39] 0.988 | [40] 0.995 | [41] 0.994 | [42] 0.993 | [43] 0.971 | [44] 1.02 | [45] 0.953 | [46] 0.999 | [47] 0.991 | [48] 0.991 | [49] 0.996 | [50] 0.983 | [51] 1.01 | [52] 0.988 | [53] 1 | [54] 1.02 | [55] 0.999 | [56] 0.997 | [57] 0.935 | [58] 0.993 | [59] 1 | [60] 0.989 | [61] 0.961 | [62] 0.987 | [63] 0.98 | [64] 0.961 | [65] 1.01 | [66] 0.942 | [67] 1.01 | [2] 1.01 | [68] 1 | [69] 0.996 | [70] 0.981 | [71] 0.997 | [72] 0.983 | [73] 0.965 | [74] 0.995 | [75] 0.974 | [76] 0.955 | [77] 0.747 | [78] 0.994 | [79] 0.995 | [80] 0.988 | [81] 0.991 | [82] 0.993 | [83] 0.961 | [84] 0.986 | [85] 1.04 | [3] 0.998 | [86] 1 | [87] 0.999 | [88] 0.985 | [89] 0.986 | [90] 0.981 | [91] 0.997

Cc1ccc2c(c1)C1(C)CCCC(C)(C(=O)O)C1CC2 (configuration not stated)
inactive: [1] 0.982 | [4] 1.04 | [5] 0.972 | [6] 0.998 | [7] 0.99 | [8] 0.951 | [9] 0.975 | [10] 0.992 | [11] 0.95 | [12] 1 | [13] 1.01 | [14] 0.992 | [15] 0.907 | [16] 1.02 | [17] 1.01 | [18] 0.984 | [19] 0.993 | [20] 0.991 | [21] 1.01 | [22] 1.01 | [23] 0.96 | [24] 1.03 | [25] 0.994 | [26] 0.979 | [27] 0.96 | [28] 0.979 | [29] 1.06 | [30] 1.02 | [31] 1.01 | [32] 0.996 | [33] 1.01 | [34] 1.01 | [35] 0.994 | [36] 1.03 | [37] 0.986 | [38] 0.998 | [39] 1 | [40] 1.01 | [41] 1 | [42] 0.968 | [43] 1.05 | [44] 1.01 | [45] 0.999 | [46] 0.982 | [47] 0.997 | [48] 0.997 | [49] 0.989 | [50] 1.01 | [51] 0.862 | [52] 0.989 | [53] 0.989 | [54] 0.806 | [55] 0.965 | [56] 1 | [57] 1.06 | [58] 1.02 | [59] 0.967 | [60] 0.998 | [61] 1.03 | [62] 1 | [63] 0.994 | [64] 1.03 | [65] 0.973 | [66] 0.976 | [67] 0.974 | [2] 0.949 | [68] 0.957 | [69] 0.993 | [70] 0.972 | [71] 0.994 | [72] 0.968 | [73] 1.01 | [74] 0.997 | [75] 1.02 | [76] 0.956 | [77] 1.15 | [78] 1 | [79] 0.973 | [80] 1 | [81] 1.01 | [82] 1 | [83] 1.05 | [84] 0.999 | [85] 0.946 | [3] 0.997 | [86] 1 | [87] 0.939 | [88] 1 | [89] 0.995 | [90] 0.999 | [91] 0.993
